High-throughput results from PubChem BioAssay.
EPAC2 antagonist: blocks human EPAC2 exchange factor | EPAC2 GEF exchange of Rap1B-BODIPY-GDP, fluorescence | Potency, µM (highest dose often 114 µM), without a hit: at the top dose activity, negative = inhibition, hits mostly inhibitors | Q8WZA2 | 360,000 tested, 0.18% active | AID 720708; also: % is scaled to controls: 0 for no effect and ±100 for the full control effect; nearly all actives have a fitted effect of over 45% in size
EPAC1 agonist: EPAC1 (human) agonism; AID 720707; O95398; 360,000 tested, 0.073% active; EPAC1 agonist qHTS, biochemical assay; response scale: 100% = response to 6.5 mM cAMP; Potency, µM (series often up to 154 µM), for inactives: at the highest dose activation, usual class: activators; also: nearly all actives have a fitted effect of over 60% in size
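Compounds were pinned as a concentration titration into mixtures of EPAC1 (100 nM), BODIPY-GDP-loaded Rap1B (250 nM) and GDP (50 uM). After 5 min at room temperature, fluorescence was followed for 30 min; activity was scaled to 6.5 mM cAMP.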
B2AR arrestin: recruits beta-arrestin to the human beta2-adrenergic receptor. Potency, µM (doses to about 46.1 µM), inactives show at the highest dose activation, hits mostly activators. 330,000 tested, 0.02% active. P07550. beta-arrestin recruitment to beta2AR, cell-based reporter;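 also: 0% = DMSO controls and full agonism = EC100 isoproterenol or metaproterenol; nearly all actives have a fitted effect of over 65% in size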
EPAC2 agonist: activates human EPAC2 exchange factor. EPAC2 activation, biochemical qHTS; response scale: 100% = 6.5 mM cAMP response. 360,000 tested, 0.079% active. Q8WZA2. Potency, µM (doses to about 154 µM), inactives show at the highest dose activation, actives largely listed as activators; also: nearly all actives have a fitted effect of over 50% in size
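Nucleotide exchange monitored as fluorescence drop when BODIPY-GDP leaves Rap1B. Reaction: 100 nM EPAC2, 250 nM RAP1B-BODIPY-GDP, 50 uM GDP, room temperature, kinetic read over 30 min. Activity expressed relative to 6.5 mM cAMP.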
EPAC1 antagonist: antagonists of human EPAC1. O95398. Potency, µM (series often up to 115 µM), for the others: at the highest dose activity change, negative = inhibition, usual class: inhibitors. 360,000 tested, 0.14% active. EPAC1 GEF assay, Rap1b-BODIPY-GDP exchange fluorescence. AID 720709;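 also: plate controls were vehicle for no effect and positive control for full effect; nearly all actives have a fitted effect of over 50% in size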
* = called active by the depositor; u = inconclusive; x = no result shown. In the library only some 0.4% were active in any assay of this set; here they are far more common. Calls follow the shape of the dose curve; as a rule, active = well fitted curve in the direction sought with a large enough effect; inconclusive = small, poorly fitted or top-dose-only effect, or another doubt; inactive = no such curve, though single readings can be large; an effect the other way counts as inactive or inconclusive. Potency is read from the fitted curve at half-maximal effect.

SMILES	EPAC2 antagonist	EPAC1 agonist	B2AR arrestin	EPAC2 agonist	EPAC1 antagonist
C=CCn1c(SCC(=O)Nc2c(C)n(C)n(-c3ccccc3)c2=O)nnc1-c1cccnc1	1.4%	10.4%	-0.7%	0.9%	2.8%
CCOC(=O)c1sc2nc3c(SCC(=O)O)cc(C(=O)c4cc(F)ccc4O)cn3c(=O)c2c1C	u	89.1µM*	-0.2%	12.6%	8.91µM*
Cc1oc(=O)cc(OCc2ccccc2)c1C	9.1%	-26.5%	-0.1%	3.9%	u
CC(=O)Nc1c(Cl)cc2c(c1Cl)Cc1cc(C#N)ccc1-2	10.9%	-8.0%	x	-10.5%	-3.3%
O=C1c2ccccc2C(=O)N1c1nc(-c2cccs2)cs1	56.2µM*	7.7%	-1.7%	9.6%	u
O=C1NC(=S)S/C1=C\c1ccc(SCc2ccco2)o1	44.7µM*	10.1%	0.1%	9.4%	u
COc1cc(CNn2cnnc2)ccc1OCC(=O)NC(C)(C)C	2.3%	3.1%	-2.8%	10µM*	-5.2%
CC1=NN(c2ccccc2)C(=O)/C1=C/c1c(O)n(-c2ccc(F)c(Cl)c2)[nH]c1=O	89.1µM*	-18.2%	-0.1%	-17.6%	50.1µM*
COn1c(-c2ccc(Cl)cc2)nc2ncccc21	-10.1%	7.0%	0.3%	2.2%	5.3%
CCOc1ccc(C(=O)NNC(=O)CN2C(=O)NC3(CCCC3)C2=O)cc1	6.6%	5.3%	0.0%	-2.7%	2.6%
O=C1CN(C(=O)COc2ccc([N+](=O)[O-])cc2Cl)c2ccccc2N1	-0.6%	-3.1%	-0.1%	12.7%	9.0%
CCOC(=O)Nc1cc2c(c(N)n1)N=C(c1ccccc1)CN2	11.6%	10.2%	x	1.7%	89.1µM*
Cc1cc(CSc2ccc(Cl)cc2)ccc1N	15.8µM*	5.6%	x	16.5%	-3.6%
COc1cccc(CC(=O)Nc2nc(-c3cccnc3)cs2)c1	-1.8%	2.3%	6.0%	9.3%	16.1%
O=C1/C(=C/c2cccnc2)SC(=S)N1Cc1ccco1	-1.6%	-0.4%	x	11.2%	-0.8%
N#C/C(=C\C1=C(N2CCOCC2)C(=C/c2cccc([N+](=O)[O-])c2)/CC1)C(=O)Nc1ccccc1F	u	2.6%	-0.3%	-35.0%	5.3%
COc1ccc(N=Nc2nc3ccc(Br)cc3n2C)cc1	14.4%	112µM*	-5.1%	24.3%	163.4%
O=C(O)c1ccc2nc(-c3ccco3)c(-c3ccco3)nc2c1	-0.8%	15.5%	-0.1%	8.4%	2.2%
COCCCN1C(=O)C2C(C(=O)Nc3cccc(Cl)c3)C3C=CC2(O3)C1C(=O)NC1CCCCC1 (stereo unspecified)	-5.8%	5.9%	0.5%	9.7%	-14.2%
N#C/C(=C\c1cn(Cc2ccc(C#N)cc2)c2ccccc12)C(=O)NCc1cccs1	19.7%	-0.5%	0.0%	79.4µM*	8.8%
C#CCOCCOCCOCCNc1nc(N2CCN(C(=O)CCCCCCCCCCNC(=O)Cn3cc(CCCCCN)nn3)CC2)nc(N2CCN(C(=O)CCCCCCCCCCNC(=O)Cn3cc(C[C@@H](C)O)nn3)CC2)n1	u	22.8%	0.4%	u	35.5µM*
CC(NC(=O)COC(=O)CCC(=O)c1ccc(F)cc1)c1ccccc1 (stereo unspecified)	0.0%	-4.3%	-0.2%	5.9%	-8.7%
COC1CCCN(Cc2c(C(=O)N3CCN(C4CCCCC4)CC3)nc3ccccn23)C1 (stereo unspecified)	0.6%	2.3%	-0.2%	5.8%	12.4%
Oc1cccc(/C=N/NC(=S)Nc2cccnc2)c1O	8.6%	-7.3%	0.2%	4.2%	11.2µM*
Cc1[nH]n(-c2ncc(-c3ccccc3)s2)c(=O)c1C(c1ccc(Br)cc1)C(C#N)C#N (stereo unspecified)	-17.7%	10.0%	-0.5%	2.7%	15.8µM*
SMILES	EPAC2 antagonist	EPAC1 agonist	B2AR arrestin	EPAC2 agonist	EPAC1 antagonist
COc1cc(NC(=O)c2cc(-c3ccccc3)on2)cc(OC)c1OC	-2.8%	7.8%	-0.5%	6.3%	2.0%
O=C(O)c1cccc2cccc(-c3c4ccc(=O)c(O)c-4oc4c(O)c(O)ccc34)c12	-27.9%	12.5%	x	-3.6%	31.6µM*
CCOC(=O)c1c(NC(=O)/C=C/c2ccc3c(c2)OCO3)sc(C)c1CC	10.8%	-13.0%	-1.7%	6.31µM*	-0.6%
Cc1cc(O)c(C(=O)/C=C/c2ccccc2O)c(=O)o1	-17.5%	6.8%	0.5%	0.6%	8.5%
CCOC(=O)c1c(-c2ccccc2)csc1NC(=O)C(C)NCc1ccco1 (stereo unspecified)	44.7µM*	16.1%	-0.2%	1.3%	u
O=C1NCCN(CC2CCN(CC3CCCC3)CC2)C1=O	-4.9%	-20.3%	x	6.6%	-12.0%
CC(=O)c1cc(C#N)c(N(C)Cc2ccccc2)nc1C	50.1µM*	12.6%	-0.5%	14.0%	-28.2%
O=C(Nc1cccc(C(F)(F)F)c1)c1ccc2nc(-c3ccco3)c(-c3ccco3)nc2c1	u	-30.5%	0.4%	-28.4%	35.5µM*
Cc1cc(/C=C2\SC(=S)N(Cc3ccco3)C2=O)c(C)n1-c1cccnc1	51.5%	-11.9%	0.3%	100µM*	-6.6%
COC(=O)[C@H]1C[C@@H](c2ccccc2)[C@H](C)C1(C)C	u	13.1%	-0.2%	2.8%	-1.7%
N#CCCN1CCCc2cc(N=Nc3ccc(C(F)(F)F)cc3)ccc21	-4.5%	1.7%	-0.3%	0.9%	-12.5%
COCCN=c1scc(-c2ccco2)n1/N=C/c1ccc(O)c(O)c1O	12.0%	5.3%	-0.1%	-2.5%	17.8µM*
Fc1ccc(C2=CC(c3ccc(Br)o3)n3ncnc3N2)cc1 (stereo unspecified)	52.1%	100µM*	-0.6%	12.0%	93.8%
COc1ccc(S(=O)(=O)N2CCCCC2)cc1NC(=O)c1ccccc1	6.9%	10.3%	0.3%	5.5%	-5.4%
COc1ccc(OC)c(/C=c2\sc3nc(-c4cccs4)nn3c2=O)c1	204.7%	112µM*	-0.9%	100µM*	-4.4%
CC1CCc2[nH]c3ccc(C(=O)N4CCCC(C(F)(F)F)C4)cc3c2C1 (stereo unspecified)	-29.2%	112µM*	0.1%	-14.2%	u
c1ccc2c(c1)oc1c(-c3ccc4nccn4c3)cccc12	10µM*	15.4%	x	17.7%	-3.8%
Cc1ccc(NC(=O)COC(=O)CNC(=O)c2cccs2)cc1S(=O)(=O)N1CCOCC1	5.8%	-5.1%	x	-0.2%	29.0%
COCCCNC(=O)C[C@H]1C[C@H](C(=O)N(C(C)C)C(C)C)[C@@]2(C)c3[nH]c4cc(CCC(=O)N(C)C)ccc4c3CCN2C1=O	-1.4%	10.1%	0.3%	6.1%	-1.0%
COc1ccc(C(=O)N2CCN(c3ccccc3OC)CC2)cc1	6.3%	-3.4%	-0.2%	16.4%	u
CCCc1[nH]c2ccc(C(=O)OC)cc2c1CCC	28.2µM*	-8.6%	-1.1%	15.6%	-20.5%
